# Pf growth 48h: Primary qHTS for delayed death inhibitors of the malarial parasite plastid, 48 hour incubation; P. falciparum luciferase growth in erythrocytes, 48 h; Potency, µM (doses to about 28.7 µM), for inactives: at the top dose activity change, negative = inhibition, most hits filed as inhibitors; hit rate 5.9% among 310,000; further: on the % scale 0 is the no-effect control and ±100 the full control effect
#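 Luminescence readout; reporter = integrated firefly luciferase in P. falciparum. RBC culture at 2% hematocrit, 0.1% parasitemia final, 37 C/5% CO2; decreased signal taken as growth inhibition.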
# AmpC inh no detg: qHTS Inhibitors of AmpC Beta-Lactamase (assay without detergent); P00811; hit rate 0.52% among 330,000; AmpC nitrocefin hydrolysis, absorbance 480 nm, 0.0001% Triton; Potency, µM (doses to about 57.1 µM), for the others: at the top dose activity change, negative = inhibition, usual class: inhibitors;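 further: plate controls were no compound for no effect and no enzyme for full effect; nearly all actives have a fitted effect of over 20% in size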
# Target sequence (P00811 whole entry, looked up): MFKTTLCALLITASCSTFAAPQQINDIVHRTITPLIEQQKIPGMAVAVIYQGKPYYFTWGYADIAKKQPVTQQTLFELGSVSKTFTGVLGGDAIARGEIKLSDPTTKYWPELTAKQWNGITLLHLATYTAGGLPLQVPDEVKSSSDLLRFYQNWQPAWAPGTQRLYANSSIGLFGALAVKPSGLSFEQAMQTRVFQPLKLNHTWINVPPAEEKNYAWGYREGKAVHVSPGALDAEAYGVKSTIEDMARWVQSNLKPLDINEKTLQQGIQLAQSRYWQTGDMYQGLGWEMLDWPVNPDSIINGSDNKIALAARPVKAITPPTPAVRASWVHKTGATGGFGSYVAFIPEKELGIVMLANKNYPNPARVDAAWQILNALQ
#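 AmpC (5.3 nM in the dispensed reagent) in 20 mM phosphate pH 7.0 with 0.01% (detergent screen) or 0.0001% Triton X-100 was preincubated with compounds for 15 min at room temperature. Nitrocefin was then added from an 800 uM solution, and hydrolysis was followed at 480 nm.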
# SARS PLP yeast: qHTS of Yeast-based Assay for SARS-CoV PLP; S. cerevisiae expressing SARS-CoV PLpro, growth rescue; Potency, µM (doses to about 32.9 µM), for the others: at the top dose activity, positive = growth rescue, usual class: activators; hit rate 0.19% among 330,000; calls by dose curve; further: 0% is about no effect; nearly all actives have a fitted effect of over 55% in size
# AmpC inh detg: qHTS Inhibitors of AmpC Beta-Lactamase (assay with detergent). AmpC hydrolysis of nitrocefin, absorbance 480 nm, 0.01% Triton. Potency, µM (highest dose often 114 µM), without a hit: top-dose activity change, negative = inhibition, most hits filed as inhibitors. hit rate 0.041% among 370,000. P00811;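 further: 0% = no-compound wells and -100% = no-enzyme wells; nearly all actives have a fitted effect of over 25% in size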
#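 20 mM phosphate pH 7.0 + 0.01% (detergent screen) or 0.0001% Triton X-100; 5.3 nM AmpC reagent; cpd preinc 15 min RT; nitrocefin (800 uM stock) to start; A480 q20 s × 4 min; Activity was normalised to no-enzyme and no-compound control wells.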
# Pf growth 96h: Primary qHTS for delayed death inhibitors of the malarial parasite plastid, 96 hour incubation | Potency, µM (doses to about 28.7 µM), inactives show at the highest dose activity change, negative = inhibition, hits mostly inhibitors | P. falciparum luciferase reporter growth, 96 h | hit rate 6.9% among 320,000; further: on the % scale 0 is the no-effect control and ±100 the full control effect
#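 Two-generation exposure (96 h) targets delayed-death phenotype. Reporter parasites carrying integrated firefly luciferase, in red cells at 2% hematocrit and 0.05% parasitemia final, kept at 37 C, 5% CO2; luminescence loss indicates inhibition.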
# Sm TGR block: qHTS Assay for the Inhibitors of Schistosoma Mansoni Peroxiredoxins; Schistosoma mansoni thioredoxin glutathione reductase (TGR), Q962Y6; purified TGR, DTNB reduction, TNB absorbance 405 nm; Potency, µM (series often up to 114 µM), inactives show at the top dose activity change, negative = inhibition, hits mostly inhibitors; hit rate 3% among 360,000; further: on the % scale 0 is the no-effect control and ±100 the full control effect; nearly all actives have a fitted effect of over 60% in size
#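 First, TGR (20 nM dispensed) and NADPH were mixed with compound. Second, a 15 min room-temperature incubation followed. Third, further NADPH and then DTNB were added to start the reaction. Finally, TNB absorbance was monitored kinetically.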
# * hit, by the source's call; ? = inconclusive; / = no result shown. A selection: hits, their analogues and other compounds. The true share with any hit is near 12%. Unless noted, the call rests on the fitted dose curve; in most records, active means well fitted curve in the direction sought with a large enough effect; inconclusive means small, poorly fitted or top-dose-only effect, or another doubt; inactive means no such curve, though single readings can be large; an effect the other way counts as inactive or inconclusive. Potency means the concentration at half of the fitted maximal effect.
SMILES,Pf growth 48h,AmpC inh no detg,SARS PLP yeast,AmpC inh detg,Pf growth 96h,Sm TGR block
COc1ccc(-c2nnc(N3CCOCC3)c3ccccc23)cc1,-9%,35%,7%,-3%,13µM*,3%
COC(=O)CCC(=O)OC1(C)C(=O)C2=CN(CCCCO)C(c3ccc(OC)cc3)=CC2=C(Br)C1=O (stereo not drawn),?,168%,-5%,-16%,?,45µM*
Cc1ccc(NC(=O)c2ccccc2NS(=O)(=O)c2ccc(F)cc2)cc1S(=O)(=O)N1CCCCC1,13µM*,-4%,0%,-10%,12µM*,0%
Cc1nc2sc(C#N)c(N)c2c2c1CCCC2,25%,-21%,6%,-6%,12µM*,0%
O=C(c1ccc(-c2ccccc2)c(F)c1)C1CCCN(C(=O)c2cncs2)C1 (stereo not drawn),?,168%,-11%,-5%,13µM*,-4%
O=C(CCC(=O)Nc1nnc(C2CCCCC2)s1)Nc1ccccc1,22%,-12%,1%,3%,9%,?
NS(=O)(=O)c1cccc(NC(=O)c2ccccc2NS(=O)(=O)c2ccc(F)cc2)c1,-13%,-40%,-1%,-3%,-3%,16%
O=C(CSc1nnc(Cc2cccs2)n1Cc1ccco1)Nc1ccc(Cl)cc1Cl,?,-30%,-2%,?,/,?
Fc1cccc(C2NN=C(c3ccccc3)S2)c1 (stereo not drawn),270%,-10%,-12%,?,246%,4%
O=S(=O)(Nc1cccc2ccccc12)c1cccs1,?,-45%,5%,-15%,44%,-17%
COc1ccc(OC)c(C2=NOC(C(=O)NCc3ccco3)C2)c1 (stereo not drawn),/,1%,7%,?,-21%,35µM*
COc1cc(NC(=O)CCc2nnc3ccc(N4CCCCC4)nn23)cc(OC)c1OC,?,70%,1%,2%,10µM*,-5%
CC(=O)Nc1ccc(Br)c(Cl)c1,?,-17%,-3%,6%,2%,7%
Cc1cccc(OCC(=O)Nc2ccccc2C(=O)OCc2cc(=O)n3nc(C)sc3n2)c1,/,/,/,2%,/,5%
COc1cccc(NC(=O)c2oc3ccccc3c2NC(=O)Cc2cccc(C)c2)c1,/,/,/,6%,/,-3%
O=C(c1ccc(-n2cncn2)c([N+](=O)[O-])c1)N1CCN(c2cccc(Cl)c2)CC1,4%,-31%,-6%,1%,-25%,0%
CSc1cccc(NC(=S)NCCCN2CCN(c3ccc(F)cc3)CC2)c1,?,6%,-1%,2%,8.3µM*,-20%
CCNc1nc(NCC)n2c(SCC(=O)Nc3ccc(F)cc3)nnc2n1,0%,-11%,3%,-17%,?,-4%
Cn1cnnc1SCC(=O)NC1CCCCC1,14%,-20%,1%,0%,-21%,?
O=C(c1cc(-c2ccccc2Cl)nc2ccccc12)N1CCN(c2ccccc2O)CC1,9.3µM*,1%,7%,-20%,4.1µM*,-4%
CCOc1ccc(Cl)cc1S(=O)(=O)N1CCN(c2ccc(F)cc2)CC1,12µM*,-12%,-14%,-2%,/,7%
COc1ccc(CCN(C)CC(=O)Nc2c(C)cc(C)cc2C)cc1OC,?,55%,-1%,3%,?,100µM*
COC(=O)c1ccccc1NC(=O)CSc1nc(Nc2ccccc2)nc(N2CCOCC2)n1,9.3µM*,46%,1%,8%,-10%,-2%
CCc1cc2c(=O)n(Cc3ccco3)c(SCC(=O)N(C)C3CCS(=O)(=O)C3)nc2s1 (stereo not drawn),-7%,33%,-2%,-7%,?,32µM*
Cc1ccc(-c2nn3c(=O)cc(CN4CCN(C(=O)/C=C/c5ccccc5)CC4)nc3s2)cc1,/,/,/,0%,/,2%
SMILES,Pf growth 48h,AmpC inh no detg,SARS PLP yeast,AmpC inh detg,Pf growth 96h,Sm TGR block
Cc1c(C(=O)N2CCC(C)CC2)c(S(=O)(=O)Nc2cccc(C(F)(F)F)c2)c(C)n1C,/,/,/,?,/,6%
Cc1ccc(C)c(N(CC(=O)Nc2cc(Cl)ccc2Oc2ccccc2)S(C)(=O)=O)c1,?,10%,1%,-12%,15µM*,9%
COc1ccc(-c2nc(CS(=O)CC(=O)NCc3ccc4c(c3)OCO4)c(C)o2)cc1OC (stereo not drawn),-9%,75%,1%,-11%,?,40µM*
COc1ccc(S(=O)(=O)N2CC(=O)Nc3ccccc32)cc1F,-23%,-10%,5%,6%,?,11µM*
CCOC(=O)[C@H]1[C@H]2COc3cc(OC)ccc3[C@@H]2N2C(=O)c3cc(F)ccc3NC(=O)[C@@]12C,9.3µM*,-23%,1%,1%,10µM*,2%
Cc1ccc(C(C(=O)NC(C)(C)C)N(Cc2cccnc2)C(=O)C(=O)NC2CCCCC2)o1 (stereo not drawn),?,47%,1%,0%,-4%,-9%
Cc1ccc(CNC(=O)CCS(=O)(=O)c2ccc3c(c2)NC(=O)CS3)cc1,9%,-33%,3%,-7%,47%,-32%
CC(=O)c1cc(F)c(N2CCN(C(=O)Cc3ccccc3)CC2)cc1C,?,18%,-3%,8%,6%,28µM*
C#CCOCCOCCOCCNc1nc(N2CCN(C(=O)CCCCCCCCCCNC(=O)[C@@H](CCSC)n3cc(CCO)nn3)CC2)nc(N2CCN(C(=O)CCCCCCCCCCNC(=O)[C@H](CCCN=C(N)N)n3cc(C[C@@H](C)CC)nn3)CC2)n1,3.3µM*,266%,11%,3%,1.2µM*,5µM*
CN(Cc1cc(=O)n2ccsc2n1)c1ccccc1,11%,-38%,-19%,?,-26%,19%
Cc1ccccc1CSc1nc(-c2cccc(F)c2)nc2c1Cc1c(CO)cnc(C)c1O2,/,/,/,-6%,/,?
Cc1nc2ccc(Br)cn2c1C(=O)N/N=C\c1ccccc1Cl,70%,4%,-4%,?,3.3µM*,-29%
O=C(c1cc2ccccc2[nH]1)N1CCOCC1,34%,-15%,10%,?,38%,0%
COc1ccccc1NC(=O)CC1Nc2ccccc2NC1=O (stereo not drawn),3.7µM*,-2%,0%,?,/,-32%
Cc1ccc(NC(=O)C2C3C=CC4(O3)C2C(=O)N(CCCN2CCOCC2)C4C(=O)NC2CCCCC2)cc1Cl (stereo not drawn),2%,4%,-1%,?,2.1µM*,-29%
COc1cccc(C(=O)Nc2cccc(-c3cn4c(C)csc4n3)c2)c1OC,/,/,/,1%,/,-7%
CC(=O)Nc1cc(C(=O)Nc2ccc3c(c2)N(C)C(=O)c2ccccc2S3)ccc1C,/,/,/,5%,/,-3%
